Assay outcomes from PubChem BioAssay.
Only some compounds are listed: those with a hit (about 19% of all), similar ones and a draw of the others.
Shiga inhibitor – inhibitors of Shiga toxin in Vero cells; Vero cells, Shiga toxin protein synthesis inhibition reporter; inhibition, % at 38.7 µM; 290,000 tested, 9.2% active; in the data active means inhibition mostly above about 28%, no sharp cut-off; inactive means mostly below about 43%
MARV entry inh – Marburg virus entry inhibition | Marburg virus pseudotyped entry inhibition, cell reporter | Potency, µM (series often up to 37.8 µM), actives largely listed as inhibitors | 300,000 tested, 1.8% active | AID 540276; calls by dose curve; tested in HEK293 cells
Pf growth 96h – P. falciparum growth inhibition at 96 hour, primary screen for plastid delayed-death inhibitors. P. falciparum luciferase reporter growth, 96 h. Potency, µM (highest dose often 28.7 µM), actives largely listed as inhibitors. 320,000 tested, 6.9% active. AID 504834
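Cell-based qHTS: luciferase-tagged P. falciparum in erythrocytes (2% hematocrit, 0.05% parasitemia final) incubated with compounds for 96 hours, 37 C, 5% CO2; luciferase detection reagent then added and luminescence measured.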
CHX counter – affects cycloheximide protein synthesis inhibition readout, counter-screen; 300,000 tested, 12% active; max response, %; cell reporter, cycloheximide protein synthesis inhibition counterscreen; in the data active means max response mostly above about 13%, no sharp cut-off; inactive means mostly below about 14%; further: read at 38.3 µM for the half of the compounds with a filed dose
LASV entry inh – blocks Lassa virus binding to or entry into cells | Potency, µM (highest dose often 37.9 µM), actives largely listed as inhibitors | Lassa virus pseudotype entry inhibition, cell reporter | 300,000 tested, 1.2% active; calls by dose curve; tested in HEK293 cells; further: nearly all actives have a fitted effect of over 50% in size
Pf growth 48h – inhibits P. falciparum growth in the first generation, 48 h; P. falciparum luciferase growth in erythrocytes, 48 h; Potency, µM (top dose mostly 28.7 µM), most hits filed as inhibitors; 310,000 tested, 5.9% active; AID 504832
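Parasite viability was followed by luminescence of a genomically integrated firefly luciferase. Cultures held 0.1% parasitemia at 2% hematocrit (final), incubated under 5% CO2 at 37 C.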
Of the large screens only hits and unclear results are named; the others gave an inactive call. Unless noted, the call rests on the fitted dose curve; in most records, active means well fitted inhibition curve with a large enough effect; inconclusive means small, poorly fitted or top-dose-only effect, or another doubt; inactive means no such curve, though single readings can be large or run the other way.

Cn1c(N)c(C(=O)COC(=O)/C=C/c2ccc(Cl)cc2Cl)c(=O)n(C)c1=O	none (no result: Shiga inhibitor, Pf growth 96h, CHX counter, Pf growth 48h)
COc1ccc(COC(=O)NN=C2C[C@@H](O)[C@@H](O)[C@@H]3[C@H]4C(=O)N(Cc5ccccc5)C(=O)[C@@H]4CC[C@@H]23)cc1	LASV entry inh 4.4µM (no result: Shiga inhibitor, Pf growth 96h, CHX counter, Pf growth 48h)
Cc1ccc(C(=O)NC(=S)Nc2cccc(-c3nc4ccccc4s3)c2)cc1	Shiga inhibitor 60, CHX counter 27, LASV entry inh inconclusive
Fc1ccc(C2=CC(c3ccco3)n3nnnc3N2)cc1 (stereo unspecified)	Shiga inhibitor 47, CHX counter 39
O=[N+]([O-])CC(=Nc1ccc(Cl)cc1)N/N=C\c1oc(O)c2ccccc12	CHX counter 21 (no result: Pf growth 48h)
CCOCC(=O)Nc1cc([N+](=O)[O-])ccc1C	Pf growth 96h inconclusive
CCOC(=O)N1CCN(C(=O)CSc2ncnc3ccccc23)CC1	Pf growth 96h inconclusive
Cc1ccsc1/C=C1/SC(N2CC(C)OC(C)C2)=NC1=O (stereo unspecified)	none
Cc1ccc(-c2csc(N3CCC(NS(=O)(=O)c4ccc5c(c4)OCCO5)CC3)n2)cc1	MARV entry inh inconclusive, Pf growth 96h 9.3µM, LASV entry inh inconclusive, Pf growth 48h inconclusive
Cc1cccn2c(CNCC3(c4ccccc4)CCCC3)c(C(=O)N3CCOCC3)nc12	MARV entry inh 8.9µM, LASV entry inh inconclusive, Pf growth 48h inconclusive
CN(c1ccccc1)S(=O)(=O)c1cccc(C(=O)Nc2ccc3c(c2)CCC3)c1	Shiga inhibitor 82, Pf growth 96h inconclusive, CHX counter 21, LASV entry inh 16µM, Pf growth 48h inconclusive
CCN(CC(=O)Nc1ccc(NC(C)=O)cc1)C(=O)c1cc2c(s1)CCCC2	none (no result: Shiga inhibitor, MARV entry inh, CHX counter, LASV entry inh)
CN(C)C=Nc1ncc2c([nH]c3ccccc32)c1C#N	Pf growth 96h inconclusive, CHX counter 50, Pf growth 48h inconclusive
Cc1cc(C)cc(NS(=O)(=O)c2c(C)[nH]c(=O)[nH]c2=O)c1	MARV entry inh inconclusive, Pf growth 96h 2.08µM, LASV entry inh inconclusive
O=C(NCC(c1ccco1)N1CCOCC1)c1ccc([N+](=O)[O-])cc1 (stereo unspecified)	none (no result: MARV entry inh, LASV entry inh)
Cc1ccc(C(C)C)c(OCC(=O)Nc2ccccc2N2CCN(C)CC2)c1	MARV entry inh inconclusive, LASV entry inh 10µM, Pf growth 48h 6.6µM
COc1nc(Nc2ccccc2)nc(OC)n1	none (no result: Shiga inhibitor, Pf growth 96h, CHX counter, Pf growth 48h)
Cc1ccc(C(=O)O)cc1S(=O)(=O)N1CCCC1	none (no result: Pf growth 96h, Pf growth 48h)
Cc1c(NC(=O)CSc2ccc3ccccc3n2)c(=O)n(-c2ccccc2)n1C	none (no result: Shiga inhibitor, MARV entry inh, CHX counter, LASV entry inh)
COc1ccc2c(c1)CCc1c(C(=O)NC3CCCCC3)noc1-2	Shiga inhibitor 59, CHX counter 45
CC(Sc1nnc(NC2CCCCC2)s1)C(=O)N1CCOCC1 (stereo unspecified)	Pf growth 96h inconclusive (no result: Shiga inhibitor, CHX counter)
O=C(Nc1ccc(Br)cc1)c1ccccc1CC[N+](=O)[O-]	Pf growth 48h inconclusive
Cc1ccc(OC(=O)c2cccc([N+](=O)[O-])c2)c(-n2nc3ccccc3n2)c1	CHX counter 27
O=C(CC1C=Cc2ccccc2N1C(=O)c1ccccc1)c1ccccc1 (stereo unspecified)	Pf growth 96h 0.586µM, Pf growth 48h inconclusive (no result: MARV entry inh, LASV entry inh)
CCC(C)[C@H](NC(=O)N1CCN(c2cccc(C(F)(F)F)c2)CC1)C(=O)OC (stereo partly specified)	MARV entry inh inconclusive, Pf growth 96h 5.2µM (no result: Pf growth 48h)
CC(C)n1nnnc1SCC(=O)NCCc1ccccc1	MARV entry inh inconclusive, CHX counter 16
Cc1cc(OCCn2cnc3ccccc3c2=O)cc(C(C)C)c1	none
C=CCOc1ccc(CNn2c(C)n[nH]c2=S)cc1OC	Shiga inhibitor 55, CHX counter 28, LASV entry inh inconclusive
O=C(c1cnc2sccn2c1=O)N1CCCc2ccccc21	none (no result: MARV entry inh, LASV entry inh)
CCCCCCN1CC(O)=C(c2nc3ccccc3[nH]2)C1=N	none
Cc1ccc(C)c(NS(=O)(=O)c2cc(C(=O)NCCSC3CCCCC3)ccc2C)c1	Pf growth 96h inconclusive, Pf growth 48h inconclusive
Cc1cc(C)cc(OC(=O)CCN2C(=O)c3ccccc3C2=O)c1	Pf growth 96h inconclusive, Pf growth 48h inconclusive
CCN(C(=O)CN1C(=O)COc2ccc(S(=O)(=O)N3CCCCCC3)cc21)c1cccc(C)c1	MARV entry inh inconclusive, Pf growth 96h inconclusive, Pf growth 48h 3.3µM
COc1cc(-n2c(=O)c3ccccc3n(Cc3cccc(Cl)c3)c2=O)cc(OC)c1OC	none (no result: Shiga inhibitor, Pf growth 96h, CHX counter, Pf growth 48h)
O=C(Nc1nnc(S(=O)(=O)N2CCOCC2)s1)c1ccccc1Cl	none (no result: MARV entry inh)
O=C(N1CCN(c2ccccc2F)CC1)C1(c2cccs2)CCOCC1	none
COc1cccc(CC(=O)Nc2ncc(C)s2)c1	MARV entry inh inconclusive
COc1ccc(/C=N/Nc2nc(Nc3ccccc3)nc(N3CCCCC3)n2)cc1OC	Shiga inhibitor 146.7, MARV entry inh inconclusive, Pf growth 96h inconclusive, CHX counter 34.2, Pf growth 48h inconclusive
NS(=O)(=O)c1ccc(NC(=S)NCC2CCCO2)cc1 (stereo unspecified)	Pf growth 96h inconclusive
Cc1ccc(NC(=O)COc2cccc3c2OC(C)(C)C3)c(O)c1	MARV entry inh inconclusive, Pf growth 96h inconclusive, Pf growth 48h 10µM (no result: Shiga inhibitor, CHX counter)
CCOc1ccc(N(CC(=O)NC2CC3CCC2C3)S(=O)(=O)c2ccc(C)cc2)cc1 (stereo unspecified)	Pf growth 96h inconclusive, Pf growth 48h inconclusive (no result: MARV entry inh, LASV entry inh)
